The campaign covered roughly 300,000 compounds. About 3,300 (1.1%) were called active. Another 6% or so got no clear call; they are omitted. The sample holds actives, similar compounds and a random draw of the others, so the mix is not that of the screen. Unmarked numbers belong to inactive results.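 Rule for the calls: active = more than half of the replicate wells show a fall in the fluorescence ratio signal beyond about 16% (limit read from the data, passing the limit was not always enough); inconclusive = exactly half of the replicate wells pass the set limit; inactive = fewer than half of replicates pass the limit.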
What follows are molecules tested on Ran GTPase (GTP-bound) - importin-beta complex (assay: disruptors of Ran-importin-beta complex formation – biochemical, FRET, CFP-Ran, YFP-importin-beta, homogeneous, primary screen (AID 2216;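 note: 0% = DMSO wells and 100% = Ran loaded with GDP instead of GTP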)). Conditions: cell-free CFP-Ran/YFP-importin-beta FRET ratio; active compounds read high; concentration not given here.

Row | SMILES | inhibition
1 | Nc1nonc1-c1nc2ccccc2n1Cc1ccc(F)cc1 | 3.99%
2 | COc1ccccc1NS(=O)(=O)c1ccc(C(=O)N2CCN(c3ccccc3O)CC2)cc1 | 1.18%
3 | O=C(COC(=O)Cn1[nH]c(=O)c2ccccc2c1=O)Nc1c(Cl)cccc1C(F)(F)F | 0.554%
4 | Cn1c2ccccc2n2c(=O)c(=O)n(CC(=O)c3ccc(F)cc3)nc12 | 23.2% (active)
5 | COc1ccc(CCNC(=O)C(=O)NCC2CCNCC2)cc1OC | 4.38%
6 | COc1ccc(NC(=O)CSc2nnc(Cc3ccccc3)c(=O)n2N)cc1 | -2%
7 | COc1ccc(-c2cc(C(=O)Nc3ccccc3O)c3ccccc3n2)cc1 | 5.76%
8 | COc1ccc2oc(C(=O)NCc3ccco3)c(C)c2c1 | -0.417%
9 | COc1ccccc1/C=C/C(=O)NC(=S)N1CCOCC1 | -1.73%
10 | O=C(NCc1ccncc1)c1ccc(NS(=O)(=O)c2cccc([N+](=O)[O-])c2)cc1 | 3.31%
11 | CCC(CC)c1nnc(NC(=O)C2=COCCO2)s1 | -0.607%
12 | Cc1cc(Nc2ccccc2)n(CCC#N)n1 | 64.2% (active)
13 | O=C(Cc1nc2ccccc2[nH]c1=O)c1ccc(Cl)cc1 | 39% (active)
14 | Cc1ccccc1N/N=C/c1ccc(N2CCOCC2)cc1 | 1.62%
15 | COc1ccc(C(=O)N/N=c2\oc3ccccc3cc2C(N)=O)cc1 | 4.55%
16 | OCCNCCOc1ccc(Cl)c(Cl)c1 | -2.77%
17 | CC(=O)c1ccc(S(=O)(=O)N2CCN(c3nc4c(C)c(C)ccc4cc3C#N)CC2)cc1 | 6.35%
18 | Cc1sc(NC(=O)c2ccc3ncsc3c2)c(C(N)=O)c1C | 7.92%
19 | CC(C)c1ccc(S(=O)(=O)N2CCN(C(=O)CN3C(=O)NC(C)(c4ccccc4)C3=O)CC2)cc1 (configuration not stated) | 0.837%
20 | COc1ccccc1CNC(=O)CSc1nc(=O)n(Cc2ccncc2)c2c1CCC2 | -4.86%
21 | OCCNCc1cccc(OCc2ccccc2Cl)c1 | 17.6% (active)

Row | SMILES | inhibition
22 | CCOc1ccc(NS(=O)(=O)c2ccc(C(=O)NCC(c3ccccc3OC)N3CCCC3)cc2)cc1 (configuration not stated) | -3.36%
23 | Cc1cc(C)c(OCC(=O)N/N=C/c2ccco2)c(C)c1 | -4.28%
24 | Cc1sc2ncnc(N3CCC(C(=O)Nc4nc5ccc(Cl)cc5s4)CC3)c2c1C | 2.82%
25 | CC(=O)N1CCc2c(sc(NC(=O)CCS(=O)(=O)c3ccc(C)cc3)c2C(N)=O)C1 | 32.8% (active)
26 | O=C(Nc1ccc2sc3ccccc3c(=O)c2c1)c1ccccc1Cl | 97.7% (active)
27 | COc1cccc(C(=O)OCc2cc(=O)oc3c(C)c(C)ccc23)c1OC | -2.35%
28 | CCOC(=O)c1cccc(NS(=O)(=O)c2c(C(=O)N3CCCCCC3)c(C)n(C)c2C)c1 | -0.759%
29 | COc1ccc(-c2cc3ccc(OCc4nn[nH]n4)cc3oc2=O)cc1 | -0.255%
30 | Cc1csc(NC(=O)CSc2nc(=O)cc(N)n2-c2ccc(F)cc2)n1 | 1.41%
31 | CN1CCN(c2ccc(NC(=O)c3ccc4c(c3)[nH]c(=O)n4Cc3ccc(F)cc3)cc2)CC1 | 0.81%
32 | Cc1cccn2c(=O)c3cc(C(=O)N4COCC4(C)C)n(C)c3nc12 | -4.28%
33 | O=C(Nc1ccc(C(=O)N2CCOCC2)cc1)Nc1cccc(C(F)(F)F)c1 | -2.36%
34 | N#C/C(=C\c1ccc(-c2cccc([N+](=O)[O-])c2)o1)C(=O)NCCN1CCOCC1 | 2.98%
35 | Cc1ccc(C2=C/C(=C\c3cccnc3)C(=O)O2)cc1 | 8.88%
36 | COc1cc(-c2nnc(NC(=O)C3=COCCO3)o2)cc(OC)c1OC | -0.69%
37 | O=C(Nc1ccc(OCC(=O)N2CCOCC2)cc1)c1cc(F)c(F)cc1Cl | 3.93%
38 | CC1CC(=O)N(CC(=O)Nc2cccc(Cl)c2)c2ccccc2S1(=O)=O (configuration not stated) | 18.5% (active)
39 | O=C(NC1CCCCC1)c1ccc(-c2ccc(Cl)cc2)o1 | 8.43%
40 | O=C(Nc1cnccn1)c1cccnc1 | 15.8% (active)
41 | CCOc1ccc(NC(=O)CN(C)C(=O)COc2cccc(CC)c2)cc1OCC | -1.27%
42 | Cc1ccc(-n2nc3cc(Cl)c(NC(=O)c4ccco4)cc3n2)cc1 | -2.85%

Row | SMILES | inhibition
43 | Cc1cc(=O)[nH]c(SCc2ccc(Cl)cc2)n1 | 2.35%
44 | CCC(C)N(C(=O)COC(=O)c1nc(Cl)ccc1Cl)C1CCS(=O)(=O)C1 (configuration not stated) | 7.73%
45 | Cc1ccc(-n2c(O)c(C=Nc3ccc(S(=O)(=O)Nc4ncccn4)cc3)c3ccccc3c2=O)cc1C | -1.55%
46 | COc1ccc(C2CC(c3cccs3)=NN2c2ccccc2)cc1 (configuration not stated) | 2.04%
47 | CCN(CC)c1ccc2oc(=O)c(C)nc2c1 | -87.9%
48 | COC(=O)C1=C(C)OC(N)=C(C#N)C1c1cc(OC)ccc1OC (configuration not stated) | -2.56%
49 | NC(=O)CSc1nnc(NC(=O)c2ccc3ccccc3c2)s1 | 5.81%
50 | Cc1cccc(NC(=O)c2cccc(S(=O)(=O)N3CCCC3)c2)n1 | 1.93%
51 | Cc1nc2ccccc2c2oc(C(=O)NCCCN3CCC(C)CC3)cc12 | 34.1% (active)
52 | Cc1ccc(NC(=O)CSCC(=O)Nc2sccc2C#N)cc1 | -2.13%
53 | CCCC1OC23CCCCC2C(C#N)(C#N)C1(C#N)C(=N)O3 (configuration not stated) | 41.6% (active)
54 | CCOc1ccccc1NC(=O)c1cccnc1 | -0.62%
55 | COC(C/C=C/C(=O)[C@@H](C)OCc1ccccc1)OC | -3.23%
56 | Cc1cc(C)c2nc(N3CCCC3)c(C#N)cc2c1 | 2.23%
57 | COC(=O)c1ccc(NCC(=O)c2ccccc2)cc1 | 1.3%
58 | CCOc1ccc(S(=O)(=O)NCCC(=O)N2CCCCCCC2)cc1 | 0.262%
59 | Cc1cc(O)cc(O)c1C(=O)Cc1cnn(-c2ccccc2)c1 | 0.165%
60 | CC1CCN(c2ccc(-c3ccc(NC(=O)c4ccco4)cc3)nn2)CC1 | 0.987%
61 | CC(C)c1cc(NCc2ccccn2)n2c(nc3ccccc32)c1C#N | 51% (active)
62 | COC(=O)CSc1nc2ccccc2c(=O)n1Cc1ccccc1 | 5.12%
63 | O=C(Nc1ccc(Cl)cc1)N1CCc2[nH]c3ccccc3c2C1 | 29.2% (active)

Row | SMILES | inhibition
64 | Cc1cc(Nc2ccccc2)n(C(=O)c2ccc(N)cc2)n1 | 11.7%
65 | Cc1ccc(S(=O)(=O)CC(=O)Nc2sc(C)c(C)c2C(N)=O)cc1 | 1.11%
66 | N#CC1=C(N)Oc2cc(O)ccc2C1C1CCCCC1 (configuration not stated) | 140% (active)
67 | CCOC(=O)c1cc2c(ccn2C)n1CC(=O)N1CCC(C)CC1 | 24.7% (active)
68 | Cc1cc(S(=O)(=O)c2cc3ccc(O)c(C)c3oc2=O)ccc1F | 132% (active)
69 | COc1cc(OC)c(OC)cc1CN1CCN(C(=O)c2cccc3ccccc23)CC1 | 2.06%
70 | Cc1onc(-c2c(F)cccc2Cl)c1C(=O)N(C)CC(=O)Nc1cccc(F)c1 | 0.755%
71 | CCOC(=O)C1=C(O)/C(=C/c2cc(C)n(-c3ccccc3)c2C)N=C1C | 3.69%
72 | COc1ccc(CNS(=O)(=O)c2cc3c4c(c2)CCN4C(=O)CC3)cc1 | -2.98%
73 | Cn1nccc1CNC(=O)c1ccnn1C | -4.46%
74 | O=C(c1cn2ccccc2n1)N1CCc2c([nH]c3ccccc23)C1c1ccccn1 (configuration not stated) | 3.68%
75 | C/C=C/c1ccc(OCC(=O)OCC(=O)Nc2c(C)nn(-c3ccccc3)c2C)c(OC)c1 | 1.88%
76 | CCOC(=O)C1(Cc2cccc(OC)c2)CCN(Cc2csc(C(C)=O)c2)CC1 | 33.4% (active)
77 | CCOC(=O)C1CCN(Cc2c(C(=O)N3CCOCC3)nc3c(C)cccn23)CC1 | -0.645%
78 | COc1ccccc1NC(=O)Nc1nc(CC(=O)Nc2ccccc2F)cs1 | 1.51%
79 | N#C/C(=C\C1=C(N2CCOCC2)C(=C\c2ccccc2)/CC1)C(=O)Nc1ccccc1F | -3.91%
80 | Cc1ccc(C)c(OCCC(=O)OCC(=O)c2ccc3c(c2)NC(=O)CO3)c1 | 0.406%
81 | CC(C)Oc1ccc(S(=O)(=O)N2CCOCC2)cc1NC(=O)C1CSC2(C)CCC(=O)N12 (configuration not stated) | -2.87%
82 | Cc1cc(C)c2nc(SCCC#N)nc(C)c2c1 | 4.53%

— PubChem BioAssay AID2216 (Broad Institute, 2009)
